Measured values taken from PubChem BioAssay (NCI).
Compounds without any hit were thinned out: in the full panel of roughly 83,000, 20% have a hit.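 Single-concentration screen, 48 h exposure, 96-well plates. Endpoint: percent growth. Below 10 = active.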 Unmarked numbers belong to inactive results. Activity calls are given as the source filed them.

Experiments:
Assay in all cases: NCI-60 one-dose screen, 48 h (100 = growth as untreated, 0 = no growth, -100 = all killed)
Details in all cases: 10 µM unless noted
[1] = system: DU-145 prostate
[2] = system: K-562 leukemia
[3] = system: MALME-3M melanoma
[4] = system: MDA-MB-231 breast
[5] = system: RXF 393 renal
[6] = system: SF-268 CNS
[7] = system: SF-295 CNS
[8] = system: SF-539 CNS
[9] = system: UACC-257 melanoma
[10] = system: M14 melanoma
[11] = system: HCT-15 colon
[12] = system: HT29 colon
[13] = system: SNB-75 CNS
[14] = system: SNB-19 CNS
[15] = system: U251 CNS
[16] = system: PC-3 prostate
[17] = system: SK-MEL-5 melanoma
[18] = system: UACC-62 melanoma
[19] = system: LOX IMVI melanoma
[20] = system: SK-MEL-28 melanoma

Row | SMILES | growth [1] | growth [2] | growth [3] | growth [4] | growth [5] | growth [6] | growth [7] | growth [8] | growth [9] | growth [10] | growth [11] | growth [12] | growth [13] | growth [14] | growth [15] | growth [16] | growth [17] | growth [18] | growth [19] | growth [20]
1 | Nc1n[nH]c2cc(F)c([C@@H]3Nc4c(F)cc5[nH]ncc5c4[C@H]4C5CCC(C5)[C@@H]34)cc12 (stereo not given in full) | -0.222% (active) | 11.6% | 46.3% | 15.5% | 41.3% | 10.5% | 15% | 4.53% (active) | 72.4% | 21.2% | 6.76% (active) | 17% | -20.9% (active) | 53.1% | 33.2% | 22.5% | 8.05% (active) | 35.3% | 20.2% | 52.8%
2 | O=[N+]([O-])c1ccc(-c2cc(-c3ccc(Nc4nc(Nc5ccc(Cl)cc5)nc(Nc5ccc(Cl)cc5)n4)cc3)no2)cc1 | 87.7% | 65.6% | 96.3% | 73.5% | 71.7% | 96.1% | 563% | 95.4% | 105% | 102% | 89.9% | 16.5% | 16.9% | 98.2% | 91.9% | 74.1% | 79.5% | 95.7% | 84.4% | 40.5%
3 | CCCCCCCCn1ccc2cc(NC(=O)Cn3cc(CN4CCCC4)nn3)ccc21 | 66.9% | 2.29% (active) | -63.3% (active) | 11.6% | 44.6% | 46.2% | -68.3% (active) | 78.9% | 51.6% | -66.5% (active) | -45.6% (active) | -57.8% (active) | 96.6% | 0.775% (active) | -35.5% (active) | 64.9% | 30.7% | -82.1% (active) | -85.1% (active) | -70.9% (active)
4 | COc1ccc(-c2c(N)n[nH]c2-c2ccc(Cl)cc2O)cc1OC | 101% | 75.5% | 105% | 106% | 98.2% | 102% | 99.2% | 100% | 93% | 93.2% | 88.5% | 111% | 91.3% | 97.7% | 95.6% | 86.3% | 93.7% | 76.3% | 89.5% | 106%
5 | COc1ccc(-c2csc(C3=C(O)CN(CCCN4CCCC4=O)C3=N)n2)cc1OC | 103% | 88.9% | 129% | 79.6% | 78.3% | 121% | 92% | 90.1% | 97.2% | 122% | 94% | 114% | 106% | 93.8% | 99% | 83.5% | 89.2% | 103% | 93.5% | 124%
6 | O=C(NCCCNc1cc(-c2cn(-c3ccccc3)nc2-c2cccc(O)c2)ccn1)c1cccc(O)c1 | 78.3% | 7.59% (active) | 64.2% | 43.5% | 77.3% | 63.8% | 83.3% | 69.5% | 58.4% | 52.8% | 79.5% | 87% | 59.8% | 79.7% | 42.3% | 39.4% | 43.7% | 42% | 54.1% | 77.6%
7 | COc1ccc2[nH]c(O)c(C(=Nc3ccc(N(C)C(=O)CN4CCN(C)CC4)cc3)c3ccccc3)c2c1 | 27.7% | 5.35% (active) | 43.5% | 28.4% | -25.1% (active) | 30.7% | 48.3% | -38.9% (active) | 65.9% | 29.3% | 24.7% | 18% | -5.94% (active) | 57.5% | 45.1% | 56.6% | 67.3% | 75.3% | 9.09% (active) | 42.4%
8 | Cc1cc(NCCCCNc2ccnc3cc(Cl)ccc23)nc(Nc2ccc(C(=O)N3CCCC3)cc2)n1 | 48.3% | -24.6% (active) | -70.4% (active) | -22.2% (active) | 32.4% | 15.7% | 3.67% (active) | -68.6% (active) | -70.6% (active) | -73.9% (active) | 7.18% (active) | -2.28% (active) | -9.47% (active) | 30.5% | -7.46% (active) | 35.6% | -100% (active) | -33.6% (active) | -90.9% (active) | -72.8% (active)
